# From PubChem BioAssay AID1159580 (chemical genetic matrix, 2015)
# In all, about 5,500 compounds went through this assay and about 2,000 (36%) were called active. Another 18% or so got no clear call; they are omitted. Some of the results follow. A number with no mark means an inactive call. Rule as the data show it: active = normalized growth mostly below about 0.91 (no sharp cut-off); inconclusive = no clear call, values can overlap the other calls; inactive = mostly above about 0.92.
# Test: chemical genetic growth profiling, strain panel (AID 1159580);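 also: tested at 20 µM; growth read once vehicle control cultures reached saturation at 30 °C; 1 = growth at the plate median or of vehicle wells; lower values mean less growth of the strain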
# Conditions: S. cerevisiae deletion strains, growth OD
# [1] = locus YAL040C, strain CLN3, active compounds read low
# [2] = locus YCL061C, strain MRC1 (second series), active compounds read low
# [3] = locus YDR150W, strain NUM1, active compounds read low
# [4] = locus YDR363W, strain ESC2, active compounds read low
# [5] = locus YER002W, strain NOP16, active compounds read low
# [6] = locus YGR229C, strain SMI1, active compounds read low
# [7] = locus YNL128W, strain TEP1, active compounds read low
# [8] = locus YNL175C, strain NOP13, active compounds read low
# [9] = locus YNL197C, strain WHI3, active compounds read low
# [10] = locus YOR083W, strain WHI5 (second series), active compounds read low
smiles,measurement,setting,value
CC(C)(C)c1ccc(C(O)CCCN2CCC(C(O)(c3ccccc3)c3ccccc3)CC2)cc1 (stereo unspecified),normalized growth,"locus YAL013W, strain DEP1, active compounds read low",0.984
same,normalized growth,[1],0.991
same,normalized growth,[2],1
same,normalized growth,[3],1.01
same,normalized growth,[4],1
same,normalized growth,[5],1.22 [resistant] (active)
same,normalized growth,[6],0.936
same,normalized growth,"locus YHR030C, strain SLT2, active compounds read low",0.952
same,normalized growth,"locus YHR079C, strain IRE1, active compounds read low",0.941
same,normalized growth,"locus YJL095W, strain BCK1, active compounds read low",0.973
same,normalized growth,"locus YJR066W, strain TOR1, active compounds read low",0.972
same,normalized growth,"locus YLR113W, strain HOG1, active compounds read low",0.978
same,normalized growth,"locus YMR307W, strain GAS1, active compounds read low",1.01
same,normalized growth,[7],1.09
same,normalized growth,"locus YNL153C, strain GIM3, active compounds read low",1.01
same,normalized growth,[8],1.25 [resistant] (active)
same,normalized growth,"locus YNL183C, strain NPR1, active compounds read low",0.936
same,normalized growth,[9],1.15 [resistant] (active)
same,normalized growth,[10],1.05
same,normalized growth,"locus YOR231W, strain MKK1, active compounds read low",0.966
same,normalized growth,"locus YPL055C, strain LGE1, active compounds read low",0.978
same,normalized growth,"locus YPL256C, strain CLN2, active compounds read low",0.955
CN1[C@@H](CC(=O)c2ccccc2)CCC[C@H]1C[C@H](O)c1ccccc1,normalized growth,[1],1.01
same,normalized growth,[2],1.01
same,normalized growth,[3],1.01
same,normalized growth,[4],0.984
same,normalized growth,[5],1
same,normalized growth,[6],0.99
same,normalized growth,"locus YJR075W, strain HOC1, active compounds read low",1.01
same,normalized growth,"locus YMR263W, strain SAP30, active compounds read low",1.01
same,normalized growth,[7],1
same,normalized growth,[8],1.02
same,normalized growth,[9],1.01
same,normalized growth,"locus YNL224C, strain SQS1, active compounds read low",1
same,normalized growth,[10],1.02
same,normalized growth,"locus YPL241C, strain CIN2, active compounds read low",1.01
